Experimental data: the supplement of paper PMC7858590

Tested on: human monocyte-derived macrophages (polarized)
Assay: cell shape (eccentricity) Z-score vs DMSO control; higher = more elongated, M2-like morphology
Conditions: 5 µM; 24 h; macrophage state: M1-polarized (IFNg + TNFa), cytokines present during treatment
Description: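 Primary-screen hits were rescreened on polarized hMDMs with the differentiating cytokines (IL-4 + IL-13 or IFNg + TNFa) kept in the medium during treatment with compound at 5 uM for 24 h. The eccentricity Z-score vs DMSO wells is averaged over experiments.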

| SMILES | cell shape (Z-score) |
| --- | --- |
| COc1ccc2c(c1OC)CN(C)CCc1cc3c(cc1C(=O)C2)OCO3 | -5.59 |
| CCOC(=O)N[C@@H]1CC[C@@H]2[C@@H](C1)C[C@H]1C(=O)O[C@H](C)[C@H]1[C@H]2/C=C/c1ccc(-c2cccc(F)c2)cn1 | 5.58 |
| Cc1cc(N2CCOCC2)cc2[nH]c(-c3c(NC[C@@H](O)c4cccc(Cl)c4)cc[nH]c3=O)nc12 | 2.38 |
| CC1=C(/C=C/C(C)=C/C=C/C(C)=C/CO)C(C)(C)CCC1 | 7.5 |
| Nc1nc(Nc2ccccc2)nc2c1ncn2C1OC(CO)C(O)C1O (centres undefined) | 2.02 |
| C=C1C(=O)O[C@H]2C3=C(C)C[C@H](OC(C)=O)C[C@]3(C)CC[C@@H]12 | -1.91 |
| C=C[C@@]1(C)CC(=O)[C@]2(O)[C@@]3(C)[C@@H](O)CCC(C)(C)[C@@H]3[C@H](O)[C@H](OC(C)=O)[C@@]2(C)O1 | -1.28 |
| CC[C@@H]1C(=O)N(C)c2cnc(Nc3ccc(C(=O)NC4CCN(C)CC4)cc3OC)nc2N1C1CCCC1 | -1.93 |
| CC(C)(C)c1cc(C(=O)/C=C/c2ccc(C(=O)O)cc2)cc(C(C)(C)C)c1 | -7.58 |
| CO[C@H]1C[C@H](O[C@@H]2/C(C)=C/C[C@@H]3C[C@@H](C[C@]4(CC[C@H](C)[C@@H](C5CCCCC5)O4)O3)OC(=O)[C@@H]3C=C(C)/C(=N/O)[C@H]4OC/C(=C\C=C\[C@@H]2C)[C@]43O)O[C@@H](C)[C@@H]1O | 17.6 |
| C[C@]1(CO)CN(c2cc(C(=O)Nc3ccc4c(c3)-c3c(c(C(N)=O)nn3-c3ccc(F)cc3)CC4)c(Cl)cn2)C[C@@]1(C)CO | -7.03 |
| O=c1cc(-c2ccc(O)cc2)oc2cc(O)ccc12 | 2.2 |
| Cc1c(NC(=O)c2cccnc2)c(=O)n(-c2ccccc2)n1C | 1.43 |
| CCN(CC)CCOc1ccc2c(c1)C(=O)c1cc(OCCN(CC)CC)ccc1-2 | -4.84 |
| Cn1cc(C2=C(c3cn(CCCSC(=N)N)c4ccccc34)C(=O)NC2=O)c2ccccc21 | 17.6 |
| COc1cccc(NC(=O)/C=C/c2ccc(Cl)cc2)c1 | 4.58 |
| COc1cc(Nc2ncc(F)c(Nc3ccc4c(n3)NC(=O)C(C)(C)O4)n2)cc(OC)c1OC | -14.9 |
| O=C(Cc1ccc(-c2ccc(OCCN3CCOCC3)cc2)cn1)NCc1ccccc1 | 9.67 |
| COc1cc(-c2ccc(=O)[nH]n2)ccc1OC(F)F | -4.29 |
| CC1(C)CCC(C)(C)c2cc(C(=O)Nc3ccc(C(=O)O)cc3)ccc21 | -9.74 |
| O=S(=O)(c1cccc2cnccc12)N1CCNCC1 | 3.08 |
| COc1cc(C2OC(c3cc(OC)c(OC)c(OC)c3)C(C)C2C)cc(OC)c1OC (centres undefined) | 4.93 |
| CCOc1cc2ncc(C#N)c(Nc3ccc(OCc4ccccn4)c(Cl)c3)c2cc1NC(=O)/C=C/CN(C)C | 0.0624 |
| Cc1cc(O)cc(=O)o1 | 7.71 |
